Reference: PubChem BioAssay (NCI)
Several values for one entry are separate records, joined by “and”; a condition that tells them apart may be missing. Identical values can stand only once. The panel holds about 83,000 compounds, 20% with a hit somewhere; the sample as a whole holds those more often.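 Cells were grown in 96-well plates and exposed to the test compound at a single concentration for 48 hours; results are reported as percent growth, with values below 10 considered active.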 Activity calls are given as the source filed them.

System: UACC-62 melanoma
Assay: NCI-60 one-dose screen, 48 h (100 = growth as untreated, 0 = no growth, -100 = all killed)
Settings: 10 µM
Protocol: Growth inhibition of the UACC-62 human tumor cell line is measured as a screen for anti-cancer activity. Cells are grown in 96 well plates and exposed to the test compound for 48 hours. Compounds are tested at a single concentration, which is 10^-5 M for most compounds. The reported endpoint is percent growth (GI% or GIPRCNT), where numbers from 0 - 100% represent growth inhibition, and numbers from -100% - 0 represent cell death. For example, a value of 40 represents 60% growth inhibition. A value of 0 means no net growth occurred over the course of the experiment. A value of -40 indicates 40% of cells at the beginning of the experiment died by the end of the experiment. A value of -100 means all cells are dead at the end of the experiment.
NCI-60 Human Tumor Cell Lines Screen was performed using the standard one-dose NCI protocol, which is described in more detail at https://dtp.cancer.gov/discovery_development/nci-60/default.htm.
Compounds with GIPRCNT values below 10 were considered active. Activity score was based on GIPRCNT using the following formula: […]
Score is 0 for GIPRCNT values of 100 or above, 50 for GIPRCNT values of 0, and 100 for GIPRCNT values of -100.

Structure (SMILES) | growth
CC1CCC2(OC1)OC1C(O)C3C4CCC5CC(OC6OC(CO)C(OC7OC(CO)C(O)C(OC8OCC(O)C(O)C8O)C7OC7OC(CO)C(O)C(OC8OC(CO)C(O)C(O)C8O)C7O)C(O)C6O)C(O)CC5(C)C4CCC3(C)C1C2C (stereo not given) | 22.5% (inactive)
COc1cc2c(c(OC)c1OC)-c1ccc(O)c(=O)cc1[C@@H](NC(C)=O)CC2 | 55.2% (inactive)

Same assay, conditions: 10 µM unless noted

Structure (SMILES) | growth
CC[C@@]1(O)C[C@H](OC2CC(N(C)C)C(O)C(C)O2)c2c(cc3c(c2O)C(=O)c2c(O)ccc(O)c2C3=O)[C@H]1C(=O)OC (stereo not given in full) | -91.4% (active)
COc1cc([N+](=O)[O-])c2ncccc2c1[N+](=O)[O-] | 74% (inactive)
O=c1[nH]c2ccccc2n1C1CCN(CCCC(c2ccc(F)cc2)c2ccc(F)cc2)CC1 | 38.4% (inactive) and 30.3% (inactive)
C[C@@H]1C[C@@H]([C@H](O)CC2CC(=O)NC(=O)C2)C(=O)[C@@H](C)C1 | 5.43% (active)
CC(=O)[O][Hg][c]1c(C)c(C)cc(C)c1C | -26.1% (active)
CN(C)CC1(N)C(=O)NC(=O)NC1=O | 97.5% (inactive)
[Cl][Hg][c]1ccc2ccccc2c1 | -43% (active)
O=C1CCC(=O)N1SC(Cl)(Cl)Cl | 106% (inactive)
COS(=O)(=O)c1ccccc1 | 102% (inactive)
[O-][n+]1ccccc1S | 13.6% (inactive)
COc1ccccc1[As]=[As]c1ccccc1OC (stereo not given) | -84.6% (active)
Cc1ccc(C(=O)C2C(c3ccccc3)N2C2CCCCC2)cc1 (stereo not given) | 102% (inactive) and 91.2% (inactive)
C[C@]12CC[C@H]3[C@@H](CCC4=CC(=O)CC[C@@H]43)[C@@H]1CC[C@@H]2OC(=O)N(CCCl)N=O | 20.6% (inactive)
[Cl][Sn]([c]1ccccc1)([c]1ccccc1)[c]1ccccc1 | -75.4% (active)
CC(=O)Nc1c2sscc-2n(C)c1=O | -99.2% (active)
CN(CCCl)c1ccc(/C=C/C2=[N+](C)c3ccccc3C2(C)C)cc1 | 31.6% (inactive)
O=S(=O)(F)c1ccc(Cl)cc1 | 103% (inactive)
COc1cc(/C=C(/C)[N+](=O)[O-])ccc1O | 55.4% (inactive) and -53.8% (active)

Structure (SMILES) | growth
COc1ccc(/C=C(\C)[N+](=O)[O-])cc1OC | 32.7% (inactive)
O=[N+]([O-])/C=C/c1ccc(Cl)cc1[N+](=O)[O-] | 73.7% (inactive)
COC12C(COC(N)=O)C3=C(C(=O)C(C)=C(N)C3=O)N1CC1C2N1C (stereo not given) | 46.3% (inactive)
CCOC(=O)c1[nH]cnc1/N=N/N(C)N | 75.8% [100 µM] (inactive) and -1.61% [100 µM] (active)
COC12c3c(C)cc(O)c4c(=O)occ(c34)C(=O)C1C13COC(=O)c4c(O)cc(C)c(c41)C(=O)C2C3OC(C)=O (stereo not given) | 97.5% (inactive)
Oc1c(Cl)cc(Cl)c2ccccc12.[Cu+2] | 109% (inactive)
CC(C)(C)OOC(=O)/C=C\C(=O)OOC(C)(C)C | 94.7% (inactive)
O=C1C(=O)c2ccccc2-c2ccccc21 | -67.4% (active)
COc1cc(/C=C/[N+](=O)[O-])cc(OC)c1OC | -26.9% (active)
Cc1ccc(NC(=O)CBr)cc1 | 86.8% (inactive)
COc1ccc(/C=C\[N+](=O)[O-])cc1OC | 74.1% (inactive) and 50% (inactive)
NC(=O)c1cc([N+](=O)[O-])c(Cl)c([N+](=O)[O-])c1Cl | 5.65% (active)
NC(=O)c1cc([N+](=O)[O-])c(Cl)c([N+](=O)[O-])c1 | 100% (inactive)
COc1cc2c3cc1Oc1c(OC)c(OC)cc4c1C(Cc1ccc(cc1)Oc1cc(ccc1O)CC3N(C)CC2)N(C)CC4 (stereo not given) | -16.8% [100 µM] (active) and -81.7% [100 µM] (active)
O=C(CBr)Nc1ccccc1 | 99.6% (inactive)
CS(=N)(=O)CCC(N)C(=O)O (stereo not given) | 113% (inactive)
O=[N+]([O-])c1ccc(N(CCO)CCO)c2c1no[n+]2[O-] | -41.6% (active)
O=C(CBr)Nc1ccc(Cl)cc1 | 71.6% (inactive)

Same assay, conditions: 100 µM

Structure (SMILES) | growth
CC1CCC2(OC1)OC1C(O)C3C4CCC5CC(OC6OC(CO)C(OC7OC(CO)C(O)C(OC8OCC(O)C(O)C8O)C7OC7OC(CO)C(O)C(OC8OC(CO)C(O)C(O)C8O)C7O)C(O)C6O)C(O)CC5(C)C4CCC3(C)C1C2C (stereo not given) | -89.7% (active) and -92% (active)
COc1cc2c(c(OC)c1OC)-c1ccc(O)c(=O)cc1[C@@H](NC(C)=O)CC2 | -41.5% (active)
